From PubChem BioAssay come the findings set out here.

The structures appear in SMILES notation. Several values for one entry are separate records, joined by “and”; a condition that tells them apart may be missing. Equal values may be shown once. Activity calls are given as the source filed them.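 Rule for the calls, unless noted: active = luciferase signal above three times the same-plate solvent-only control wells; inactive = the rest.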

Chain of NAD(+) hydrolase SARM1 (Homo sapiens) (Q6SZW1 whole entry, looked up): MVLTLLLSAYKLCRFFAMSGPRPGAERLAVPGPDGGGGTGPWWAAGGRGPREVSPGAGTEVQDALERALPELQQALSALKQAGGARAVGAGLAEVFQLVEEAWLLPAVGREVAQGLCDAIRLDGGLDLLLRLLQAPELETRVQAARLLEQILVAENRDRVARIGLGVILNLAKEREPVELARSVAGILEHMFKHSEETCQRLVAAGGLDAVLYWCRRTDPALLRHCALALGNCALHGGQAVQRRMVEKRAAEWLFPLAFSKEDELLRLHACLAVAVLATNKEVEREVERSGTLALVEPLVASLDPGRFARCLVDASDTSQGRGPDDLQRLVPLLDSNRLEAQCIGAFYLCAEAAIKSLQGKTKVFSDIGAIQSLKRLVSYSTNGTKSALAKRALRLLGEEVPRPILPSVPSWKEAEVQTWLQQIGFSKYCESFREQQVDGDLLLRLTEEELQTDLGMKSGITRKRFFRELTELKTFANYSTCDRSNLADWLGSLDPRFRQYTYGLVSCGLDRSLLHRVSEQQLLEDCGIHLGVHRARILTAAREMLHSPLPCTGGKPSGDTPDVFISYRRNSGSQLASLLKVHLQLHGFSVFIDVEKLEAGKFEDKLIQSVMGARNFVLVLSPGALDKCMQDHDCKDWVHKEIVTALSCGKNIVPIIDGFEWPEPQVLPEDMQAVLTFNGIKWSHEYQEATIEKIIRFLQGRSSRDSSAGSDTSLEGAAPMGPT
Chain of Mitogen-activated protein kinase 7 (Homo sapiens) (Q13164 whole entry, looked up, the tested form may be a part): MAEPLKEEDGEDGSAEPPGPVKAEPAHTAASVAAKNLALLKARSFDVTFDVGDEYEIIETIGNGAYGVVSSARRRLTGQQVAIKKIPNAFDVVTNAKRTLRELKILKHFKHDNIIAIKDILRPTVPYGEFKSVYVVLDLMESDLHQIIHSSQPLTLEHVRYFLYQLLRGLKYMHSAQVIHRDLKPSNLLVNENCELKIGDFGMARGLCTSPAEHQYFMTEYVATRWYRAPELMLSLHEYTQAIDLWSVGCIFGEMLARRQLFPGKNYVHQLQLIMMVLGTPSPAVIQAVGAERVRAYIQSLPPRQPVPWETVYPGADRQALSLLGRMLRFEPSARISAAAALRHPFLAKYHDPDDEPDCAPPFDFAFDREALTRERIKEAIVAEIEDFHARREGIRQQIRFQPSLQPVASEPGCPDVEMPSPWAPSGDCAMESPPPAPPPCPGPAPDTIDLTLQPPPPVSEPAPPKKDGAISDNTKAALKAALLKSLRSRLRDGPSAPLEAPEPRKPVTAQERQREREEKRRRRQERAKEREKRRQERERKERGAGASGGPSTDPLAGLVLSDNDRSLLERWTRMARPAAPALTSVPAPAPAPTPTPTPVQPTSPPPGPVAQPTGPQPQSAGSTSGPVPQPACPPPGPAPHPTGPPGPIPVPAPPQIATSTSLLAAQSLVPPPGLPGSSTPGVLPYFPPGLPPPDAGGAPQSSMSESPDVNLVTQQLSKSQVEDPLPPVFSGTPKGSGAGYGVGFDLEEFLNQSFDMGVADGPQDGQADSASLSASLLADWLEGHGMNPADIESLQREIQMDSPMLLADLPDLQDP

System in the first experiment: not listed separately
Nature of the experiment: viability loss with induced miR-34 in A549 – imaging, A549 dox-inducible miR-34, nuclei and caspase counts, primary screen (AID 1347080;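 active = compounds whose cell count with miR-34 switched on is under 0.7 times the count with it off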). To be noted: A549 miR-34 inducible, Hoechst nuclei count, 48 h; stronger effect = lower value; cell number ratio, induced over uninduced.
In the case of `CCCn1cnc2c1c(=O)n(CCCCC(C)=O)c(=O)n2C`, the fold change was 1.02 (inactive).
On to `Cc1c(-c2ccc(O)cc2)n(Cc2ccc(OCCN3CCCCCC3)cc2)c2ccc(O)cc12`, for which the fold change was 0.919 (inactive).
Still for that read-out and setting: for `CCN(CC)C(=O)c1cccnc1` the value was 0.953 (inactive); for `O=C(O)c1cc(N=Nc2ccc(O)c(C(=O)O)c2)ccc1O`, 0.936 (inactive) and 1.24 (inactive).

The experiment is the same for the next values; noted with them: A549 miR-34 inducible, Hoechst nuclei count, 48 h; measured here: relative caspase fold change +Dox/-Dox.
For `CCCn1cnc2c1c(=O)n(CCCCC(C)=O)c(=O)n2C`, the fold change was 0.994.
Still for that read-out and setting: for `Cc1c(-c2ccc(O)cc2)n(Cc2ccc(OCCN3CCCCCC3)cc2)c2ccc(O)cc12` the value was 0.888; for `CCN(CC)C(=O)c1cccnc1`, 0.829; for `O=C(O)c1cc(N=Nc2ccc(O)c(C(=O)O)c2)ccc1O`, 0.766 and 0.877.

Still in this experiment, the particulars now being: A549 miR-34 inducible, Hoechst nuclei count, 48 h; measured here: total cells with miR-34 induction; stronger effect = lower value.
`CCCn1cnc2c1c(=O)n(CCCCC(C)=O)c(=O)n2C` displayed a cell count of 10000.
Still for that read-out and setting: the figure for `Cc1c(-c2ccc(O)cc2)n(Cc2ccc(OCCN3CCCCCC3)cc2)c2ccc(O)cc12` is 6380; for `CCN(CC)C(=O)c1cccnc1` it is 8700.
Take `O=C(O)c1cc(N=Nc2ccc(O)c(C(=O)O)c2)ccc1O`: the cell count was 9060 and 9000.

Staying with this experiment, now noted: A549 miR-34 inducible, Hoechst nuclei count, 48 h; measured here: total cells without miR-34 induction.
Turning to `CCCn1cnc2c1c(=O)n(CCCCC(C)=O)c(=O)n2C`, the cell count was found to be 9790.
`Cc1c(-c2ccc(O)cc2)n(Cc2ccc(OCCN3CCCCCC3)cc2)c2ccc(O)cc12` gave a cell count of 6940.
On the same count and under the same terms, the figure for `CCN(CC)C(=O)c1cccnc1` is 9130; for `O=C(O)c1cc(N=Nc2ccc(O)c(C(=O)O)c2)ccc1O` it is 9680 and 7270.

A further experiment has as its target NAD(+) hydrolase SARM1 (Homo sapiens) (UniProt Q6SZW1). Put plainly: blocking NAD cleavage by SARM1 SAM-TIR – cell lysate, NAD-Glo luminescence (AID 1508614;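 active = compound whose remaining NAD level is above about 45 nM, limit read from the data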;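 note: higher remaining NAD means stronger inhibition of SARM1 NADase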). To be noted: SAM-TIR HEK293T lysate NADase, at 1 µM, stronger effect = higher value.
In the case of `O=C(O)C1(C(=O)O)CCC1.[NH2-].[NH2-].[Pt+2]`, the remaining NAD was 10 nM (inactive).
Same read-out and setting: for `N[C@@H](Cc1ccc(O)cc1)C(=O)O` the value was 10 nM (inactive); for `CCCC(=O)O[C@]1(C(=O)CO)CC[C@H]2[C@@H]3CCC4=CC(=O)CC[C@]4(C)[C@H]3[C@@H](O)C[C@@]21C`, 10 nM (inactive); for `C[C@]12CC[C@@H]3c4ccc(O)cc4CC[C@H]3[C@@H]1CC[C@@H]2OC(=O)CCC1CCCC1`, 10 nM (inactive).
As for `CCCCC(=O)O[C@]1(C(=O)CO)CC[C@H]2[C@@H]3CCC4=CC(=O)CC[C@]4(C)[C@H]3[C@@H](O)C[C@@]21C`, the remaining NAD was 10 nM (inactive).
Still for that read-out and setting: the figure for `CCN(CC)C(=O)c1cccnc1` is 10 nM (inactive); for `O=C(O)c1cc(N=Nc2ccc(O)c(C(=O)O)c2)ccc1O` it is 10 nM (inactive); for `CCOc1ccccc1C(N)=O` it is 10 nM (inactive).

Another experiment concerns the target Mitogen-activated protein kinase 7 (Homo sapiens) (UniProt Q13164). Put plainly: Gal4-ERK5 driven luciferase induction – cell-based, HTS, primary screen (AID 1508626).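 Note: luciferase driven by Gal4-ERK5 fusion binding five Gal4 sites before minimal TATA.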 To be noted: HeLa Gal4-ERK5 transactivation, 18 h, at 5 µM, stronger effect = higher value.
With `O=C(O)C1(C(=O)O)CCC1.[NH2-].[NH2-].[Pt+2]`, the luciferase signal was 40 AU (inactive).
On the same count and under the same terms, for `CCCC(=O)O[C@]1(C(=O)CO)CC[C@H]2[C@@H]3CCC4=CC(=O)CC[C@]4(C)[C@H]3[C@@H](O)C[C@@]21C` the value was 148 AU (inactive); for `O=C(O)C(S)C(S)C(=O)O` (centres undefined), 96 AU (inactive); for `CC(C)=CCC[C@@](C)(O)[C@H]1CC=C(C)CC1`, 32 AU (inactive).
`C[C@]12CC[C@@H]3c4ccc(O)cc4CC[C@H]3[C@@H]1CC[C@@H]2OC(=O)CCC1CCCC1`: the luciferase signal is 84 AU (inactive).
Same read-out and setting: the figure for `CC(=O)N(c1onc(C)c1C)S(=O)(=O)c1ccc(N)cc1` is 40 AU (inactive); for `C#C[C@]1(OC(C)=O)CC[C@H]2[C@@H]3CCC4=C/C(=N/O)CC[C@@H]4[C@H]3CC[C@@]21CC` it is 24 AU (inactive); for `CCCCC(=O)O[C@]1(C(=O)CO)CC[C@H]2[C@@H]3CCC4=CC(=O)CC[C@]4(C)[C@H]3[C@@H](O)C[C@@]21C` it is 72 AU (inactive).
Same read-out and setting: the figure for `CC(=O)Oc1ccc2c(c1)CC[C@@H]1[C@@H]2CC[C@]2(C)[C@@H](O)CC[C@@H]12` is 36 AU (inactive); for `N[C@H]1C(O)O[C@H](CO)[C@@H](O)[C@@H]1O` (some centres undefined) it is 84 AU (inactive).
